DT40 TDP1 CPT: DT40-hTDP1 cell growth loss with CPT; chicken DT40 Tdp1-/-;hTDP1 cells + 20 nM CPT, ATP luminescence, 48 h; Potency, µM (doses to about 46.2 µM), inactives show top-dose activity change, negative = growth inhibition, actives largely listed as inhibitors; 420,000 compounds, 12% hits; AID 686979; note: potency is the fitted concentration of half-maximal effect; % is set by controls: 0 for no effect and ±100 for the full control effect; nearly all actives have a fitted effect of over 55% in size
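Cell growth measured by CellTiter-Glo luminescence after a minimum 48 h, 37 C compound exposure with 20 nM CPT in Tdp1-knockout DT40 cells stably expressing hTDP1, seeded 400/well; qHTS titration format.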
TDP1 cell noCPT: qHTS for Inhibitors of human tyrosyl-DNA phosphodiesterase 1 (TDP1): qHTS in cells in absence of CPT; DT40 Tdp1-/- hTDP1 cells, no CPT, ATP luminescence, 48 h; 420,000 compounds, 15% hits; AID 686978, 2013; Potency, µM (highest dose often 46.2 µM), without a hit: top-dose activity change, negative = growth inhibition, usual class: inhibitors; note: potency is the fitted concentration of half-maximal effect; % is set by controls: 0 for no effect and ±100 for the full control effect; nearly all actives have a fitted effect of over 55% in size
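Chicken DT40 Tdp1-/- cells stably complemented with human TDP1 were seeded at 400 cells/well with DMSO in place of 20 nM camptothecin. After compound pinning, cells grew at least 48 hr at 37 °C; viability read by CellTiter-Glo luminescence.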
D3 ag: agonists of human D3 dopamine receptor. P35462. max activation, %. D3R DiscoveRx beta-arrestin cells, luminescence, 90 min. 410,000 compounds, 0.58% hits; in the data active = max activation above about 30%; note: 0% is about no effect
Target sequence (P35462 whole entry, looked up): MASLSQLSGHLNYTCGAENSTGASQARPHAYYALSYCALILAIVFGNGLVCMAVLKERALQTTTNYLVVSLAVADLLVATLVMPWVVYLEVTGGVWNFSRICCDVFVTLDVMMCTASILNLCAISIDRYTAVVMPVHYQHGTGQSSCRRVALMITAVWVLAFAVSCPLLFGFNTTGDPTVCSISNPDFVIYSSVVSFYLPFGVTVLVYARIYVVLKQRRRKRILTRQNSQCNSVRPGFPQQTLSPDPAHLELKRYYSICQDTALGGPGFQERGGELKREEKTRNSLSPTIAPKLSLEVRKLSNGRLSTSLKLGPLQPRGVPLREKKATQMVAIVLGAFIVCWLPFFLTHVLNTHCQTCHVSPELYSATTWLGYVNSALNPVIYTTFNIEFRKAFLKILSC
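Agonist mode: compounds and dopamine controls were applied to plated cells for 90 min at 37 degrees C after an overnight attachment at 1500 cells/well. Luminescent read-out followed 30 - 60 minutes at room temperature with DiscoveRx detection reagent.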
IL-1B inflam inh: inflammasome signaling inhibition, IL-1 beta readout; THP-1 LPS/ATP IL-1B secretion, AlphaLISA, 16 h; stronger effect = lower value; activity change, % at 57.5 µM; 360,000 compounds, 4.7% hits; in the data active = activity change below about -50%; inconclusive = mostly about -30% to -49%; note: % is set by controls: 0 for no effect and ±100 for the full control effect
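Secreted IL-1B measured by AlphaLISA bead assay after 16 h compound exposure of THP-1 cells; compounds (final up to 57.5 uM) added 1 h before LPS (250 ng/mL) and ATP (1.25 mM) stimulation; lower signal means less secretion.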
ClpP mod: qHTS Assay for Activators of ClpP; ATP-dependent Clp protease proteolytic subunit (Bacillus subtilis (strain 168)), P80244; purified B. subtilis ClpP, FRET peptide cleavage, 20 min; Potency, µM (titrated, usually from 57.5 µM), for inactives: at the top dose activity change, negative = active; 340,000 compounds, 1.9% hits; AID 651965, 2013; active = well fitted falling curve with a large enough effect; inconclusive = small, poorly fitted or top-dose-only effect; inactive = no such curve, though single readings can be large or run the other way; note: potency is the fitted concentration of half-maximal effect; the source files actives as falling curves though it sought activators and does not explain the sign; nearly all actives have a fitted effect of over 65% in size
Target sequence (P80244 whole entry, looked up): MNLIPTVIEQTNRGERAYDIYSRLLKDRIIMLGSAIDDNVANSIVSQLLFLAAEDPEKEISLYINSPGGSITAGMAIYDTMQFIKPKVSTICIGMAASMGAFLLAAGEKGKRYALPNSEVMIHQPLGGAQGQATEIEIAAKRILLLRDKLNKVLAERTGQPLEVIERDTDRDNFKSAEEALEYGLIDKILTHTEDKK
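ClpP 10 microg/mL final, pH 8 Tris/KCl buffer with BSA, glycerol, Tween-20; compound pinned in; FRET-FV substrate; RT 20 min; Ex320/Em430; ΔFRET vs ADEP 5.8 microM, DMSO, no enzyme.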
D3 antag: D3 dopamine receptor (human) antagonism | P35462 | D3R cells, DiscoveRx beta-arrestin luminescence, antagonist mode; stronger effect = lower value | max response, negative = inhibition, % | 360,000 compounds, 2.5% hits | AID 652054; in the data active = max response below about -50%; inconclusive = no clear call, values can overlap the other calls; note: % is set by controls: 0 for no effect and ±100 for the full control effect
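Cells plated overnight at 1500 cells/well, then exposed to library compounds with dopamine controls for 90 minutes at 37 degrees C. DiscoveRx reagent added for 30–60 minutes at room temperature; luminescence read, quantitative HTS format.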
* marks the source's active call; other numbers are inactive results; ? = inconclusive; . = no result given. Most compounds without a hit are left out; they make up all but 21% or so of the library. Unless noted, calls come from the whole dose curve; as a rule, active = well fitted inhibition curve with a large enough effect; inconclusive = small, poorly fitted or top-dose-only effect; inactive = flat fitted curve, though single readings scatter.

SMILES | DT40 TDP1 CPT | TDP1 cell noCPT | D3 ag | IL-1B inflam inh | ClpP mod | D3 antag
Cc1cccc(NC(=O)C2CCN(c3nnc(C)c4c(C)n(-c5ccccc5)nc34)CC2)c1C | -16% | 14% | 5 | . | -3% | .
O=C(COC(=O)c1c2c(nc3ccccc13)/C(=C\c1cccs1)CCC2)Nc1ccccc1 | 21µM* | 9.2µM* | 38* | -55* | 11% | 43
COC(=O)C1=C(C)N(CCCC(=O)O)C(=O)NC1c1cccc(OC)c1 (centres undefined) | -19% | 15% | 11 | 27 | 1% | 6
COCCNC(=O)CSc1cc(=O)n(C)c2cc(Cl)ccc12 | 24% | 4% | 2 | 12 | . | 3
CC1(C)CC(=O)C2=C(C1)NC(Nc1nc3ccccc3o1)=NC21CCCCC1 | ? | 23µM* | -9 | 24 | -8% | -12
CCc1nc2c(OCC(=O)C(C)(C)C)cccn2c1N(C)C(=O)C1CC1 | -1% | -23% | -9 | 2 | -6% | -11
O=C(/C=C/c1ccccc1)Nc1cccc(C(=O)NCCc2ccccc2)c1 | ? | ? | 0 | 4 | 117% | -3
CCOC(=O)c1[nH]c2ccc(C)cc2c1N | ? | ? | 6 | 17 | 25µM* | 5
O=C(Nc1ccc2c(c1)OCCO2)C(c1ccccc1)n1c(=O)c(-c2cc3ccccc3[nH]2)nc2ccccc21 (centres undefined) | ? | ? | 4 | 17 | -4% | 16
CCOC(=O)/C(C#N)=C/c1c[nH]c2ccccc12 | -27% | -13% | -5 | 4 | ? | 0
CCN(CC)c1ccc(C(=C2C=CC(=[N+](CC)CC)C=C2)c2ccc(N(CC)CC)cc2)cc1 | 0.92µM* | 0.73µM* | -10 | ? | 2% | -19
O=C(NC(=S)NC1CCCc2ccccc21)c1ccc(F)cc1 (centres undefined) | ? | ? | -9 | -5 | 1% | 8
Cc1ccc(Cn2ccsc2=NC(=O)CCl)cc1 | 12µM* | 5.8µM* | 7 | -100* | 0% | 0
CC(=O)Nc1cccc(-c2ccnc3c2CC(C(=O)NCCC(F)(F)F)O3)c1 (centres undefined) | ? | 23µM* | 7 | 35 | -22% | 17
CCCCCN(C(=O)CCC(=O)OC(C)C(=O)c1ccc(CC)cc1)c1c(N)n(CCCC)c(=O)[nH]c1=O (centres undefined) | ? | -27% | 2 | -23 | -1% | 3
COc1cc(/C=C/c2nc(-c3ccccc3O)n[nH]2)cc(OC)c1OC | 21µM* | 15µM* | 3 | -121* | -39% | 7
COC(=O)c1cc(S(=O)(=O)Nc2cccc(C)c2C)cn1C | -30% | -17% | 6 | 14 | 2% | 0
O=C(Nc1ccc(F)cc1)N(CCCN1CCOCC1)Cc1cc2cc3c(cc2[nH]c1=O)OCO3 | ? | ? | -2 | 0 | ? | 16
Cc1nc(N2N=C3/C(=C/c4ccc(F)cc4)CCCC3C2c2ccc(F)cc2)sc1C(=O)N(C)C (centres undefined) | ? | 29µM* | -3 | -2 | -5% | -7
COc1cc2oc(=O)cc(-c3ccc(-c4ccc(N(C)C)cc4)cc3)c2c(OC)c1OC | ? | ? | -29 | 13 | -1% | -10
O=C(Nc1ccccc1N1CCN(C(=O)c2ccc(Cl)cc2)CC1)c1ccc([N+](=O)[O-])o1 | 21µM* | ? | -6 | -76* | 0% | 27
CCN(CC)C1Oc2cc3c(cc2C(c2cc(OC)c(O)c(OC)c2)C1C)OCO3 (centres undefined) | ? | ? | 1 | 27 | -2% | 7
O=C(O)C1CCN(S(=O)(=O)c2cccc3nonc23)CC1 | 0% | 8% | 0 | -2 | 2% | -7
O=C(c1ccccc1)c1cc([N+](=O)[O-])ccc1N1CCCC1 | -25% | -32% | 9 | -12 | -2% | 4
CCSc1nc(N2CCOCC2)c2c(c1C#N)CCCC2 | -1% | -20% | 7 | 45 | -10% | 20
SMILES | DT40 TDP1 CPT | TDP1 cell noCPT | D3 ag | IL-1B inflam inh | ClpP mod | D3 antag
CCOc1ncccc1C(=O)OCC(=O)Nc1cc(C(C)(C)C)ccc1OC | -18% | -20% | 5 | 15 | 3% | 18
CCCCOc1ccc(C(=O)NNC(=S)NC(=O)CC)cc1 | 4.6µM* | 2.6µM* | 1 | -96* | -6% | ?
C=C(C)C1CCC(C)=C1CC(C)(C)/C=N\n1cnnc1 (centres undefined) | 10µM* | 21µM* | -11 | 13 | 1% | -16
CCC/C(O)=C1\C(=O)CC(C)(C)CC1=Nc1ccc(OC)cc1OC | 2.9µM* | 2.1µM* | -20 | -19 | -1% | -13
Nc1nonc1-c1nc2ccccc2n1Cc1c(Cl)cccc1Cl | -12% | -32% | 17 | . | -9% | .
CC1CCCN(S(=O)(=O)c2ccc3c(c2)OCCO3)C1 (centres undefined) | -13% | ? | -1 | 18 | 0% | -4
O=C(Nc1nc(-c2ccccc2)cs1)C1COc2ccccc2O1 (centres undefined) | -5% | ? | 0 | -5 | 2% | 3
CN(Cc1cnccn1)Cc1cn(Cc2ccccc2)nc1-c1ccc2c(c1)OCO2 | 10% | -2% | 0 | 30 | . | 8
COc1ccc(/C=C/C(=O)Oc2ccc(/C=N/NC(=O)c3ccncc3)cc2)cc1 | -7% | -2% | -4 | -22 | . | -9
Cc1cc(C)c(C#N)c(SCC(=O)Nc2nonc2N)n1 | -3% | ? | 0 | -16 | . | -6
CCc1ccccc1N(C)C(=O)c1cc2c(=O)oc3ccccc3c2s1 | -30% | ? | 4 | . | 0% | .
Oc1ccc(N=Nc2nc(-c3ccccc3)c(-c3ccccc3)[nH]2)cc1 | ? | 23µM* | -9 | 0 | 1% | -53*
C=C(C)CNC(=S)Nc1sc2c(c1C(=O)OCC)CC(C)(C)OC2 | 23µM* | 16µM* | -2 | 20 | 0% | -15
COC(=O)[C@]1(C)N[C@H](CN(C)C(=O)Nc2ccc(Cl)cc2)[C@@H]2C(=O)N(C)C(=O)[C@@H]21 | 13% | -9% | 4 | 7 | 1% | 22
O=C(Cc1cccc(NC(=O)C2CCCN(C(=O)CCc3ccccc3)C2)c1)Nc1ccc(C(=O)N2CCCCC2)cc1 (centres undefined) | 29µM* | 23µM* | -34 | -108* | 1% | -52*
CCOC(=O)N1CCC(NC(=O)c2ccc3c(c2)N(Cc2ccc(F)cc2)C(=O)c2ccccc2S3=O)CC1 (centres undefined) | 16µM* | ? | -4 | . | -4% | .
COc1ccc2[nH]c(=O)c(CNc3ccccc3)cc2c1 | 4.1µM* | ? | -5 | -6 | 16µM* | ?
O=C(CSc1nccn1-c1ccc(Cl)cc1)Nc1cccc2ccccc12 | ? | -14% | 1 | . | 0% | .

High-throughput results from PubChem.
